# The panel holds about 83,000 compounds, 20% with a hit somewhere; the sample as a whole holds those more often.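 Method: cells in 96-well plates; compound added at one concentration; 48 h incubation; percent growth measured; values under 10 scored active.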 The source made the active and inactive calls.
# Test system: HL-60(TB) leukemia
# Test: NCI-60 one-dose screen, 48 h (100 = growth as untreated, 0 = no growth, -100 = all killed)
# Settings: 10 µM unless noted
row,Structure (SMILES),growth
1,N=C(N)N=Nc1ccc(NN=C(N)N)c2ccccc12,113% (inactive)
2,Cc1c(N(C)CS(=O)(=O)O)c(=O)n(-c2ccccc2)n1C,96% (inactive)
3,O=C1NC(=Nc2ccc(Cl)cc2)S/C1=C\c1cn(-c2ccccc2)nc1-c1ccccc1,92% (inactive)
4,O=C(NNc1cnccn1)c1nc2cc(F)ccc2n2cccc12,2.46% (active)
5,CCN(CC)Cc1cc(Nc2ccnc3ccc(OC)cc23)ccc1O,32.5% (inactive)
6,C/C=C1\SC(=S)NC1=O,110% (inactive)
7,Cn1cc(-c2ccc(F)c(C(F)(F)F)c2)nc1C1CCN(c2ncnc3[nH]ncc23)CC1,84.7% (inactive)
8,COc1cc(C(=O)c2cc(C)c3[nH]c4ccc(C)cc4c3c2C)cc(OC)c1OC,-2.6% (active)
9,COc1ccc(-c2c[nH]c(C(=O)O)c2-c2cc(OC)c(OC)c(OC)c2)cc1,-13.8% (active)
10,CN(C)CCOc1nc2c3cc([N+](=O)[O-])ccc3nn2c2ccccc12,11.7% (inactive)
11,CN(C)c1ccc2c(N(C)C)cc(N(C)C)nc2c1,92.1% (inactive)
12,CS(=O)(=O)c1nsc(N)n1,105% (inactive)
13,COC(=O)c1cc(-c2ccc(S(C)(=O)=O)cc2)[nH]c1N/N=C/c1c(Cl)cccc1Cl,-22.3% (active)
14,O=c1[nH]ccc2c(S(=O)(=O)N3CCCNCC3)cccc12,87.1% (inactive)
15,CN(C1c2ccccc2Oc2ccccc21)S(=O)(=O)c1cc(Cl)ccc1Cl,15.7% (inactive)
16,OCCc1ccc(Cl)cc1,104% (inactive)
17,Cc1ccc(O)c(N)c1,115% (inactive)
18,COc1ccc(-c2nc(SCCC(C)C)nc(Nc3ccc(C(=O)O)cc3)c2C#N)cc1,71.6% (inactive)
19,COC(=O)C1=C(C)C(=O)CC1,86.7% (inactive)
20,Nc1ccc(C2=NN(c3ccccc3)C(c3ccc(Cl)cc3)C2)cc1 (stereo not given),59.6% (inactive)

row,Structure (SMILES),growth
1,O=C1NC(=Nc2ccc(S(=O)(=O)Nc3nccs3)cc2)S/C1=C\c1coc2ccccc2c1=O,107% (inactive)
2,C[N+]1(CCc2ccccc2)CCC(CCC2CC[N+](C)(CCc3ccccc3)CC2)CC1 (stereo not given),105% (inactive)
3,CC(=O)NCNC(C)=O,113% (inactive)
4,C=CCN1C(=O)[C@]2(SC1=S)[C@H](c1cccc(Cl)c1)CN(C)[C@]21C(=O)NC2C=CC(Cl)=C[C@H]21 (stereo not given in full),-39.8% (active)
5,O=C(O)c1ccccc1C(=O)Nc1ccc(Cl)cc1,55% (inactive)
6,CCCCC1(O)CCCCC1,99.1% (inactive)
7,Fc1ccc(-c2nn3c(-c4cc(C(F)(F)F)cc(C(F)(F)F)c4)nnc3s2)cc1,92.2% (inactive)
8,CC(C)(CO)N(CCO)CCO,103% (inactive)
9,CCOc1c(B(O)O)cccc1-c1nc2ccc3[nH]ncc3c2c2c1CCCC2,23.6% (inactive)
10,O=C(CSc1nnc2sc(Nc3cccc(Cl)c3)nn12)c1ccc(F)cc1,82.7% (inactive)
11,CC(C)C1C2=C(NCCN1C(=O)c1ccncc1)C(C)(C)N(Cc1ccccc1)C2=O (stereo not given),87.3% (inactive)
12,O=C(/C=C/C(Cl)(Cl)Cl)Nc1ccc(Cl)cc1,34.5% (inactive)
13,Clc1cccc(CNc2c3ccccc3nc3ccccc23)c1,9.02% (active)
14,N#CCc1cccc2ccccc12,90.6% (inactive)
15,COC(=O)c1ccc2[nH]c(O)c(C(=Nc3ccc(N(C)C(=O)CN4CCN(C)CC4)cc3)c3ccc([N+](=O)[O-])cc3)c2c1,11.6% (inactive)
16,CC(=O)OC[C@H]1OC(Sc2sc(C(=O)c3ccc(C)cc3)c(N)c2-c2nc3ccccc3s2)[C@H](OC(C)=O)[C@@H](OC(C)=O)[C@@H]1OC(C)=O (stereo not given in full),80% (inactive)
17,COc1ccc(N2C(=O)C(Oc3ccccc3)C2c2ccc(C)cc2)cc1 (stereo not given),85.4% (inactive)
18,O=C(O)c1ccccc1C(=O)c1ccc(I)cc1,93.1% (inactive)
19,CCC(=C(c1ccc(OCCN(CC)CC)cc1)c1ccc(OCCN(CC)CC)cc1)c1ccc(Cl)cc1,-51.6% (active)
20,CCOC(=O)c1nc(Nc2ccc(NC(=O)Nc3ccc(F)cc3)cc2)c2ccccc2n1,110% (inactive)
